Compound activity deposited in PubChem by The Scripps Research Institute Molecular Screening Center.
HTR5A ag ctr – counter-screen for OPRM1-OPRD1 agonists: human HTR5A agonism; HTR5A agonist assay, luminescence, cell-based; activation, % at 9.3 µM; actives 0.61% (n = 340,000); AID 504692; in the data active = activation mostly above about 9.5%, no sharp cut-off; inactive = mostly below about 7.6%
MOR-DOR inv ag – inverse agonist of human OPRM1-OPRD1 heterodimerization; P35372+P41143; cell-based MOR-DOR heterodimer luminescence, inverse agonism; inhibition, % at 9.3 µM; actives 0.21% (n = 340,000); AID 504357; in the data active = inhibition above about 22%, passing the limit was not always enough
Target sequence (P35372 whole entry, looked up): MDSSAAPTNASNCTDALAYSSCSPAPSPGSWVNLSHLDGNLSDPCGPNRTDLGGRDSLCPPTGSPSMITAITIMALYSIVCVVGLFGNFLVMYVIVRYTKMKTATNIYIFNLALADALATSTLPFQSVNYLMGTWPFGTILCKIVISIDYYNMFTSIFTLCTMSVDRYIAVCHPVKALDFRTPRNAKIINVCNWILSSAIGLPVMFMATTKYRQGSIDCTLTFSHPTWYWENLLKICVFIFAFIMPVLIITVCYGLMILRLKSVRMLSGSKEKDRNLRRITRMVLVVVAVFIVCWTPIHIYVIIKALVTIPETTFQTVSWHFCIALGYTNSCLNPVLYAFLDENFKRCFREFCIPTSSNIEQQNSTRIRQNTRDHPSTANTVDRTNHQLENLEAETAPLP
Target sequence (P41143 whole entry, looked up): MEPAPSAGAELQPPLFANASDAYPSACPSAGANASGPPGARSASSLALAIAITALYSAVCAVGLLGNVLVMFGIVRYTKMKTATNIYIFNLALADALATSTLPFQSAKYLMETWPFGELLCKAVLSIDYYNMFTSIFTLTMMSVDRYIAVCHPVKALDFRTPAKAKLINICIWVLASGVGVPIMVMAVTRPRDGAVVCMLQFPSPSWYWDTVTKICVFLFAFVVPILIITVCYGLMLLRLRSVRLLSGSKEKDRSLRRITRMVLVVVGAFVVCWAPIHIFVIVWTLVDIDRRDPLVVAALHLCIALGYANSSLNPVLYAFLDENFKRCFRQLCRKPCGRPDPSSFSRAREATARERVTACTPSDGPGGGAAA
MOR-DOR ag – OPRM1-OPRD1 heterodimerization agonism. cells, luminescence. activation, % at 9.3 µM. P35372+P41143. actives 0.3% (n = 340,000); in the data active = activation above about 18%
HTR5A inv ctr – HTR5A inverse agonism, opioid heterodimer counter-screen. P47898. HTR5A cell line, luminescence. inhibition, % at 9.3 µM. actives 0.083% (n = 340,000). AID 504634; in the data active = inhibition mostly above about 23%, no sharp cut-off; inactive = mostly below about 18%
OPRM1-D1 inv cf – confirmation of human OPRM1-OPRD1 heterodimerization inverse agonists | AID 504900 | shares compounds with MOR-DOR inv ag | cells expressing OPRM1/OPRD1 heterodimer, luminescence | inhibition, % at 9.3 µM | actives 20% (n = 580); in the data active = inhibition above about 32%
HTR5A inv count – inverse agonist of human HTR5A in OPRM1-OPRD1 counter-screen; 580 tested, under 10 active; HTR5A-expressing cells, luminescence, inverse agonism; AID 504914; inhibition, % at 9.3 µM; shares compounds with MOR-DOR inv ag; call rule not given here
Large screens that a line does not name were inactive (follow-up assays come after a bar, where shown). Sampled rows, rich in hits. Any-hit rate of the full collection: about 1.1%.

O=C(O)c1cccc(N2C(=O)C3CC=CCC3C2=O)c1 (configuration not stated)	none
CN(C)CCCN(C(=O)COc1ccccc1)c1nc2ccc(F)cc2s1	none
CC(C)(C)c1ccc(S(=O)(=O)/N=C2\C=C(NS(=O)(=O)c3ccccc3)C(=O)c3ccccc32)cc1	MOR-DOR inv ag 32 | OPRM1-D1 inv cf inactive | HTR5A inv count inactive
C=CCn1c(SCC(=O)NNC(=O)Nc2ccc(C)cc2)nnc1-c1ccccc1	none
Cc1ccccc1N(CC(=O)NCCSc1ccccn1)S(=O)(=O)c1ccccc1	none
Cc1nn(-c2ccccc2)c(C)c1S(=O)(=O)O	none
O=C1Cc2cccc3cccc1c23	MOR-DOR inv ag 30 | OPRM1-D1 inv cf inactive | HTR5A inv count inactive
Oc1ccc(-c2nnc(Nc3cccc(O)c3)c3ccccc23)cc1	none
Cc1ccc(NCc2nnc(SCC(=O)NNC(=O)Cc3ccccc3)n2C)cc1	none
Cc1ccc(C(O)(C(=O)NN(C(=O)c2ccccc2)c2ccccc2)c2ccc(C)cc2)cc1	none
C=CCn1c(SCC(=O)c2ccc(O)c(O)c2)nnc1-c1cccc(OC)c1	none
Cc1cccc(NC(=S)NC(=O)c2ccco2)n1	MOR-DOR inv ag 22 | OPRM1-D1 inv cf inactive | HTR5A inv count inactive
COc1ccc(NC(=O)/C(Cl)=C(/Cl)S(=O)Cc2ccc(Cl)cc2)cn1 (configuration not stated)	MOR-DOR inv ag 41 | OPRM1-D1 inv cf inactive | HTR5A inv count inactive
CC(=O)N(/N=C1\Sc2ccccc2C1=O)c1ccccc1	MOR-DOR inv ag 34 | OPRM1-D1 inv cf inactive | HTR5A inv count inactive
O=C(CC1(O)C(=O)Nc2cc(Cl)cc(Cl)c21)c1ccncc1 (configuration not stated)	MOR-DOR inv ag 29 | OPRM1-D1 inv cf inactive | HTR5A inv count inactive
CCS(=O)(=O)Nc1cccc(C(=O)CC2(O)C(=O)Nc3ccccc32)c1 (configuration not stated)	none
CC(C)(C)c1ccc(NNC(=O)C2CCC2)cc1	MOR-DOR inv ag 34 | OPRM1-D1 inv cf inactive | HTR5A inv count inactive
COc1ccc2c(c1)C(=O)C(=O)N2CC1COc2ccccc2O1 (configuration not stated)	MOR-DOR inv ag 38 | OPRM1-D1 inv cf inactive | HTR5A inv count inactive
C=CC(=O)Nc1cccc(CN2C(=O)N(c3cc(OC)cc(OC)c3)Cc3cnc(NCCCCN(CC)CC)nc32)c1	none
O=S(=O)(Cc1ccccc1)N(O)c1ccccc1	MOR-DOR inv ag 43 | OPRM1-D1 inv cf inactive | HTR5A inv count inactive
CN(C1=C(NC(=O)c2ccc(Cl)cc2)C(=O)c2ccccc2C1=O)c1ccccc1	MOR-DOR inv ag 39 | OPRM1-D1 inv cf inactive | HTR5A inv count inactive
CC(C)OC(=O)CSc1nc2ncc(Cl)cc2[nH]1	none
CC(=O)Nc1ccc(NC(=O)COC(=O)[C@@H](NC(=O)c2ccc(F)cc2)C(C)C)cc1	none
Cc1ccc(NC(=O)C(Nc2ccccc2)c2ccccc2)cc1 (configuration not stated)	none
CCOC(=O)C(=NC(C)CC)NNc1ccc(Br)cc1 (configuration not stated)	none
CCOc1ccc(NS(=O)(=O)c2ccc(C(=O)NCC(c3ccc(OC)cc3)N3CCCC3)cc2)cc1 (configuration not stated)	MOR-DOR inv ag 26 | OPRM1-D1 inv cf inactive | HTR5A inv count inactive
COC(=O)c1[nH]c(=O)c2ccccc2c1O	MOR-DOR inv ag 42 | OPRM1-D1 inv cf inactive | HTR5A inv count inactive
CC(C)(Oc1ccc(F)cc1)C(=O)OCC(=O)c1ccc(S(C)(=O)=O)cc1	MOR-DOR inv ag 58 | OPRM1-D1 inv cf inactive | HTR5A inv count inactive
O=C(Nc1ccncc1)C1c2ccccc2Oc2ccccc21	MOR-DOR inv ag 36 | OPRM1-D1 inv cf inactive | HTR5A inv count inactive
COCC(=O)Nc1c(C(=O)Nc2ccccc2OC)oc2ccccc12	none
O=C1c2ccccc2-c2nnc(-c3ccccc3)cc21	MOR-DOR inv ag 97 | OPRM1-D1 inv cf 99 | HTR5A inv count inactive
CN1CCS/C1=C/C=C1/SC(=S)N(Cc2ccccc2)C1=O	none
O=C(C1=C(O)C(=O)N(CCN2CCOCC2)C1c1ccco1)c1cc2ccccc2o1 (configuration not stated)	MOR-DOR inv ag 34 | OPRM1-D1 inv cf inactive | HTR5A inv count inactive
Oc1ccccc1C1=NCCNC(C(F)(F)C(F)F)=C1	none
O=S(=O)(NCC(c1cccnc1)N1CCN(c2ccc(F)cc2)CC1)c1cc(F)ccc1F (configuration not stated)	none
